Screens (PubChem BioAssay)
CYP2C19 inhib = inhibitors of human CYP2C19; P33261; CYP2C19 Supersomes, luciferin-H EGE luminescence, 30 min; inhibition, % at 5 µM; 96,000 compounds, 21% hits; AID 778;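 active = CYP2C19 inhibition above a set limit at 5 µM in the primary screen, cut at about 50% in these data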
Target sequence (P33261 whole entry, looked up): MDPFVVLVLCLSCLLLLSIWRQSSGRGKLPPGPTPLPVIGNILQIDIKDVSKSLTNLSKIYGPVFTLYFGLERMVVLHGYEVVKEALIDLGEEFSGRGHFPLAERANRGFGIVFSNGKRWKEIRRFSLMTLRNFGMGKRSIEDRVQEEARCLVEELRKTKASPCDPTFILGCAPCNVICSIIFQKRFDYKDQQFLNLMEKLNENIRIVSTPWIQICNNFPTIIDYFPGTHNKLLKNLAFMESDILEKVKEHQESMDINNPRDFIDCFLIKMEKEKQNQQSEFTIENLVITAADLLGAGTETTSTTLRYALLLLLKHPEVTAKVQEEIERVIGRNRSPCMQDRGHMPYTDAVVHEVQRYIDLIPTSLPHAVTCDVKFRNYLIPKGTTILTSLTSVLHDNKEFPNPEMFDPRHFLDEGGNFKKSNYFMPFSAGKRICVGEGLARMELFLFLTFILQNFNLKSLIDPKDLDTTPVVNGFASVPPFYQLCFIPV
CYP2C9 inh = inhibitors of human CYP2C9. P11712. CYP2C9 Supersomes, luciferin-H conversion, luminescence. inhibition, % at 5 µM. 96,000 compounds, 20% hits;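 active = blocking of liver enzyme CYP2C9 beyond about 50% at 5 µM, limit read from the data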
CYP2C19 act = activators of human cytochrome P450 2C19. recombinant CYP2C19, luciferin-H EGE luminescence; stronger effect = higher value; 0 = fully inhibited enzyme, 1 = untreated enzyme. P33261. AID 1025. 96,000 tested, under 10 active. activation factor at 5 µM;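 active = activation factor of at least 2 at 5 µM in the primary screen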
D1 allo mod = allosterically modulates the human D1 dopamine receptor | P21728 | HEK293 D1, CRE-luciferase, dopamine EC30 potentiation; actives deviate in either direction | B-score at 10 µM | 58,000 compounds, 5.9% hits | AID 641;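 active = luminescence count or its row- and column-corrected plate score outside the 99.7% band of the plate's sample wells, on either side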
CYP2C9 activ = activators of human CYP2C9 | P11712 | recombinant CYP2C9, luciferin-H conversion, luminescence; stronger effect = higher value; factor 1 = untreated enzyme, 0 = blocked | activation factor at 5 µM | 96,000 compounds, 1.4% hits | AID 1024;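 active = activation factor of 2 or more for CYP2C9 at a 5 µM dose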
hDAT+cocaine = modulates human dopamine transporter uptake under cocaine | 110,000 compounds, 1.3% hits | Q01959 | LLC-PK1 hDAT cells, [14C]-dopamine uptake with cocaine IC80; actives deviate in either direction | AID 449768 | B-score at 10 µM;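 active = Z score or B-score, a plate-position-corrected score, falls beyond the plate's 99.7% confidence bounds, in either direction; inactive = both scores lie inside the 99.7% bounds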
Each line names hits and unclear results; the compound was inactive in the other large screens. The list is not random: actives were taken first. Their share in the collection is about 28%.

CC1CCc2cc(F)ccc2N1C(=O)CSc1nnc2c3ccccc3n(C)c2n1 (stereo not given)	CYP2C9 inh 55.1 (no result: D1 allo mod)
O=C1CCCC2=C1C(c1ccco1)Nc1ccc(C(=O)c3ccccc3)cc1N2 (stereo not given)	hDAT+cocaine 3.7
CCOC(=O)C1=C(C)N(CCCC(=O)NCc2ccc3c(c2)OCO3)C(=O)NC1c1ccc(Br)cc1 (stereo not given)	none (no result: CYP2C19 inhib, CYP2C9 inh, CYP2C19 act, D1 allo mod, CYP2C9 activ)
Cc1cc(NS(=O)(=O)c2ccc(NC(=O)C(C)Oc3ccc(Cl)cc3)cc2)no1 (stereo not given)	none (no result: D1 allo mod)
Cc1ccc(-c2[nH]nc3c2C(c2ccc(OC(=O)N4CCOCC4)cc2)C(C#N)=C(N)O3)cc1 (stereo not given)	none
NC(=O)[C@@H]1CC2(CC(c3cccc(NC(=O)[C@H]4CCC(=O)N4)c3)=NO2)CN1C(=O)COc1ccc(Cl)cc1 (stereo not given in full)	none (no result: CYP2C19 inhib, CYP2C9 inh, CYP2C19 act, D1 allo mod, CYP2C9 activ)
COc1cccc(C2CC(c3ccc(Cl)cc3Cl)Nc3nc(N)nn32)c1 (stereo not given)	CYP2C19 inhib 67, CYP2C9 inh 54
CC1CCN(C(=O)CNS(=O)(=O)c2ccc(Br)s2)CC1	none (no result: D1 allo mod)
COc1ccc(NC(=O)CSc2nc3c(cc2C#N)CN(C)CC3)cc1	CYP2C9 inh 66
CN1C(=O)N(C)C2C1N(CN1CCCCC1)C(=O)N2CN1CCCCC1 (stereo not given)	none
CNC(=S)NCc1ccc(Cl)cc1	none (no result: CYP2C19 inhib, CYP2C9 inh, CYP2C19 act, D1 allo mod, CYP2C9 activ)
CCn1nc(C)c(NC(=O)c2cc(Br)ccc2Cl)c1C	none
Cc1nnsc1C(=O)NC(C)C12CC3CC(CC(C3)C1)C2 (stereo not given)	CYP2C19 inhib 52 (no result: D1 allo mod)
O=C(Cn1ncc2c(=O)oc3ccccc3c21)N(Cc1ccco1)C1CCCCC1	none (no result: CYP2C19 inhib, CYP2C9 inh, CYP2C19 act, D1 allo mod, CYP2C9 activ)
CNC(=O)CCn1nc(-c2ccccc2)c2ccccc2c1=O	none
CCc1nnc(NC(=O)CSc2nnc(-c3ccoc3C)n2CC(C)C)s1	CYP2C19 inhib 87.6, CYP2C9 inh 87.9
Cc1cc(C(=O)CN2C(=O)NC(Cc3c[nH]c4ccccc34)C2=O)c(C)n1C (stereo not given)	CYP2C19 inhib 67
CCOc1ccc(NC(=O)NCCCn2c(C)nc3cc(C)c(C)cc32)cc1	CYP2C9 inh 81.1 (no result: D1 allo mod)
CN(c1ccc(F)cc1)S(=O)(=O)c1ccc2[nH]cc(C(=O)O)c(=O)c2c1	none
COC(=O)c1c(-n2cnnn2)sc(C)c1C	none
Cc1cccc(C)c1NC(=O)C1CCCCN1C (stereo not given)	none (no result: CYP2C19 inhib, CYP2C9 inh, CYP2C19 act, CYP2C9 activ)
CCOc1ccc(C(=O)NCCCn2ccnc2)cc1	CYP2C19 inhib 93
CC(=O)NO	none (no result: CYP2C19 inhib, CYP2C9 inh, CYP2C19 act, D1 allo mod, CYP2C9 activ)
Cc1nn(Cc2ccc(Cl)cc2)c(=O)n1N(C)c1ncc(C(F)(F)F)cc1Cl	CYP2C19 inhib 73.2 (no result: D1 allo mod)
O=c1cc(O)n(-c2ccc(F)cc2)c(=S)[nH]1	none (no result: D1 allo mod)
O=C(O)COc1c(F)c(F)c(C(F)(F)F)c(F)c1F	none
CN(C)c1nc(NS(=O)(=O)c2ccc(Cl)cc2)nc(N(C)C)n1	none
CC(C)C(NC(=O)c1ccccc1)c1nnc(SCC(=O)Nc2nccs2)n1C (stereo not given)	none (no result: D1 allo mod)
O=C(OCc1nc2ccccc2s1)c1cccc(S(=O)(=O)N2CCOCC2)c1	CYP2C19 inhib 60, CYP2C9 inh 65 (no result: D1 allo mod)
COc1ccc(C(=O)Nc2ccc(N3CCOCC3)cc2)cc1OC	CYP2C19 inhib 58
CCOC(=O)c1c(C)n(CC(O)c2ccccc2)c2ccc(O)cc12 (stereo not given)	CYP2C19 inhib 63.8, CYP2C9 inh 59.7
NCCCCCc1nnc(SCc2cccc(Cl)c2)o1	CYP2C19 inhib 65
COc1ccc(OC)c(C(=O)NC(CC(N)=O)c2ccc(NCCN3CCOCC3)c([N+](=O)[O-])c2)c1 (stereo not given)	none (no result: CYP2C19 inhib, CYP2C9 inh, CYP2C19 act, D1 allo mod, CYP2C9 activ)
Cc1cc2c3c(c1C)C1(C(=O)N3C(C)(C)CC2C)C(C#N)=C(N)Oc2cc(O)ccc21 (stereo not given)	none (no result: D1 allo mod)
COc1ccc(C(=O)COC(=O)CN2CC(=O)Oc3ccccc32)cc1Br	none
O=C(NCc1ccc(F)cc1)c1cc(-c2ccco2)on1	none
c1ccc(-n2ncc3c2ncn2nc(-c4ccco4)nc32)cc1	none
Cc1ccc(Cl)cc1N1CCN(S(=O)(=O)c2ccc3c(c2)OCCO3)CC1	CYP2C9 inh 79.5
O=C(CN1CCN(S(=O)(=O)c2ccc(F)cc2)CC1)Nc1cccc(C(F)(F)F)c1	none (no result: hDAT+cocaine)
COc1ccc2nc(NC(=O)c3cnccn3)sc2c1	D1 allo mod -4.87
CN(Cc1c(F)cccc1Cl)c1nnnn1-c1ccccc1	CYP2C19 inhib 100 (no result: D1 allo mod)
COc1ccccc1CNC(=O)c1c(N)n(CCCN2CCOCC2)c2nc3ccccc3nc12	none (no result: D1 allo mod, hDAT+cocaine)
CCc1nnc(NC(=O)[C@@H](NC(=O)c2cccc(S(=O)(=O)N3CCOCC3)c2)C(C)C)s1	none (no result: D1 allo mod)
CCOC(=O)C(NCc1ccccc1OC)(NC(C)=O)C(F)(F)F (stereo not given)	none
Cc1cc(NC(=O)CSc2nc(CCC3CCCC3)nc3ccccc23)no1	CYP2C19 inhib 87.4, CYP2C9 inh 90.3
COC(=O)C(C)Sc1ccc2nnc(-c3ccc(F)cc3)n2n1 (stereo not given)	none
COc1ccc(S(=O)(=O)Nc2cc(C(=O)NC(C)C)ccc2N2CCOCC2)cc1	CYP2C19 inhib 54, CYP2C9 inh 58 (no result: D1 allo mod)
NC(=O)C1(N2CCCCC2)CCN(S(=O)(=O)c2cc(Cl)ccc2Cl)CC1	CYP2C19 inhib 90.0, CYP2C9 activ 2.7
CCOc1ccc(NC(=O)CN(C)S(=O)(=O)c2cccs2)cc1	none
O=C(C1CCN(S(=O)(=O)c2cccs2)CC1)N1CCc2ccccc2C1	none
CCOC(=O)c1c(Nc2ccccc2)sc(/C=C2\C=Nc3ccccc32)c1O	CYP2C9 inh 72.8 (no result: D1 allo mod)
CNS(=O)(=O)c1ccc(NC(=O)c2nc3nc(C)cc(C(F)F)n3n2)cc1	none (no result: D1 allo mod)
Cc1ccc(CSCCNC(=O)c2ccc(Cl)c(S(=O)(=O)N3CCOCC3)c2)cc1	CYP2C19 inhib 62, CYP2C9 inh 81 (no result: D1 allo mod)
Cc1noc(C)c1S(=O)(=O)N(CC(=O)N1CCn2c1nc1ccccc12)c1ccc(C(C)C)cc1	CYP2C19 inhib 58, CYP2C9 inh 87 (no result: D1 allo mod)
O=C(CN1C(=O)c2ccccc2S1(=O)=O)Nc1ccccc1	none (no result: D1 allo mod)
CCc1ccc(OCC(=O)Nc2ccc(S(=O)(=O)N3CCCC3)cc2)c(Br)c1	none (no result: D1 allo mod)
CCS(=O)(=O)c1ccc2c(c1)N(S(C)(=O)=O)CC(C(=O)NCc1ccccc1OC)O2 (stereo not given)	CYP2C9 inh 62 (no result: D1 allo mod)
CCCCN(C(=O)NC(=O)C1=C(N2CCOCC2)/C(=C/c2ccccc2)CC1)S(C)(=O)=O	CYP2C19 inhib 79.0, CYP2C9 inh 77.9 (no result: hDAT+cocaine)
Cn1cc(CN2CCc3ccccc3C2)c2ccccc21	CYP2C19 inhib 96
O=C(NC1CC1)c1nc2c(nnn2Cc2ccccc2Cl)c(=O)[nH]1	none (no result: CYP2C19 inhib, CYP2C9 inh, CYP2C19 act, D1 allo mod, CYP2C9 activ)
Cc1n[nH]c(C)c1CCCOc1ccccc1	CYP2C19 inhib 87, CYP2C9 inh 60 (no result: D1 allo mod)
CCC(=O)N1CCN(c2ccccc2NC(=O)c2cccc(C)c2)CC1	CYP2C19 inhib 77, CYP2C9 inh 71
C/C(=N\OC(=O)c1ccc(Cl)cc1)c1nccs1	hDAT+cocaine -2.76 (no result: D1 allo mod)
